Our source for the Potency values is PubChem BioAssay AID652256 (National Center for Advancing Translational Sciences (NCATS), 2013).

The assay relates to Thioredoxin reductase 1 (TXNRD1), rat. The experiment in a line: qHTS Assay for Inhibitors of Mammalian Selenoprotein Thioredoxin Reductase 1 (TrxR1): DTNB Assay. The note with it: purified TrxR1, DTNB reduction, A412. The text has this: The selenoprotein thioredoxin reductase (TrxR; EC 1.8.1.9) is a FAD containing homodimeric pyridine nucleotide-disulfide oxidoreductase with many cellular roles. Together with NADPH and its prime substrate thioredoxin (Trx), the enzyme forms the core of the Trx system. The mammalian Trx system exerts a wide spectrum of functions including redox regulation, antioxidant defense, regulation of transcription factors as well as support of cell growth and replication. Many of these functions involve the reduction of Trx, which may subsequently reduce a number of different substrates including ribonucleotide reductase, peroxiredoxins or NFkB. Mammalian TrxR itself also has a broad substrate specificity, reducing both protein and non-protein substrates, including low molecular weight compounds such as dehydroascorbate, lipoic acid, ubiquinone, and juglone. In addition, several drugs in clinical use for anticancer treatment are indeed known to target TrxR1. This orthogonal DTNB assay seeks to further characterize cherry picks. […]
15 nM TrxR1 is reduced by 250 microM NADPH in TE buffer [50 mM Tris-HCl (pH 7.5), 2 mM EDTA] in a 96-well microtiter plate. […] During compound incubation, NADPH consumption is followed by the decrease in absorbance at 340 nm using a VersaMax microplate reader (Molecular Devices) to determine substrate potential of the compound. […]
For orientation: qHTS replaces the single test concentration by a dilution series.

The other results are listed elsewhere or left out. Activity calls are given as the source filed them.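 Rule for the calls: active = a half-inhibiting concentration could be measured and was below 100 µM; inactive = the rest.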

With `COc1ccc(-c2nc(CS(=O)CC(=O)N3CCC4(CC3)OCCO4)c(C)o2)cc1` (stereo unspecified), the Potency was 1460 nM (active).
